In this test the target is Inward rectifier potassium channel 2 (Mus musculus) (UniProt P35561). In words: off-target blockade of inward rectifier Kir2.1 – cell-based, FluxOR thallium flux, CRC round 2, selectivity assay for KCNK9 inhibitor project, SAR follow-up (AID 540321).

Calls of active or inactive are those of the source.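 Rule for the calls: active = Inhibition of the Kir2.1 potassium channel over 30% at some tested dose, plus a fitted dose response curve; inactive = no Kir2.1 inhibition at any dose, or no curve fitted.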

Our source for the outcome values is PubChem BioAssay AID540321 (Johns Hopkins Ion Channel Center, 2011).

Chain of Inward rectifier potassium channel 2 (Mus musculus) (P35561 whole entry, looked up): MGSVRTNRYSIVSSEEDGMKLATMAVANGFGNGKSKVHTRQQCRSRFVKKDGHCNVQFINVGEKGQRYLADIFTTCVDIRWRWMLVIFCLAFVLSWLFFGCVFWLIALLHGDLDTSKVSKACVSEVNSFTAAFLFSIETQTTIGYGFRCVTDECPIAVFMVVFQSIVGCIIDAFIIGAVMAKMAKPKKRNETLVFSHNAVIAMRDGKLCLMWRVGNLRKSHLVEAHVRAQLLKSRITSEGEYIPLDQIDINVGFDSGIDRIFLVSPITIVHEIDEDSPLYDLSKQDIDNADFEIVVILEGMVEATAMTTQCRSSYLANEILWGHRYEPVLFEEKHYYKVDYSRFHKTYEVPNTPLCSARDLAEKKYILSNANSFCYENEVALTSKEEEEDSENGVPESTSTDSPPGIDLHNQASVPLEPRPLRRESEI

Regarding `CCOc1ccccc1NC(=O)c1cccc(NC(=O)c2ccccc2C(F)(F)F)c1`, the call was inactive.

Take `Cc1ccc(C(=O)Nc2cccc(NC(=O)c3ccccc3)c2)cc1`: the outcome was inactive.

Turning to `Cc1cccc(C(=O)Nc2cccc(NC(=O)c3cccc(C)c3)c2)c1`, the result was inactive.

Consider `O=C(Nc1cccc(NC(=O)c2cccc(F)c2)c1)c1ccccc1`, for which the result was inactive.

Turning to `COc1ccccc1C(=O)Nc1cccc(NC(=O)c2ccccc2OC(F)(F)F)c1`, the outcome was inactive.

Take `COc1ccccc1C(=O)Nc1cccc(NC(=O)c2ccccc2OC)c1`: the compound was called inactive.

Regarding `O=C(Nc1cccc(NC(=O)c2ccc(F)cc2)c1)c1ccccc1`, the result was inactive.

Take `S=c1[nH]nc(-c2ccco2)n1CC1CCCCC1`: the compound was called inactive.

Regarding `CCOc1ccccc1NC(=O)c1cccc(NC(=O)C2CCCC2)c1`, the compound was classed as inactive.

For the compound `CC(C)(C)c1ccc(C(=O)Nc2cccc(NC(=O)c3ccccc3)c2)cc1`, the outcome was inactive.

As for `Cc1cccc(C(=O)Nc2cccc(NC(=O)c3ccc(C(C)(C)C)cc3)c2)c1`, the compound was called inactive.

On to `CC(C)n1c(-c2ccco2)n[nH]c1=S`, for which the result was inactive.

Take `O=C(Nc1cccc(NC(=O)c2ccc(Cl)cc2)c1)c1ccccc1`: the call was inactive.

`O=C(Nc1cccc(NC(=O)c2ccsc2)c1)c1ccccc1`: the result was inactive.

Turning to `CCOc1ccccc1NC(=O)c1cccc(NC(=O)c2ccccc2)c1`, the compound was called inactive.

Consider `COc1ccccc1NC(=O)c1cccc(NC(=O)c2ccccc2C(F)(F)F)c1`, for which the result was inactive.

Turning to `Cc1cccc(C(=O)Nc2cccc(NC(=O)c3ccccc3OCC(C)C)c2)c1`, the result was inactive.

As for `COc1ccc(C(=O)Nc2cccc(NC(=O)c3ccccc3)c2)cc1`, the result was inactive.
